# In PubChem BioAssay (NCATS):
# Values joined by “and” are separate entries in the source; they are usually repeats but may differ in a detail not shown here. Equal entries are not always repeated. Inconclusive results are not listed. A call without a number means that no potency is given here. Active and inactive are the calls of the source. Calls come from the whole dose curve; as a rule, active = well fitted cell-killing curve with a large enough effect; inconclusive = small, poorly fitted or top-dose-only effect, or effect the other way; inactive = no such curve, though single readings can be large or run the other way.
# Test: Cell Viability - LYMP2-005 (AID 967)
# Details: LYMP2-005 lymphoblastoid cell viability; series mostly up to 92.2 µM
# From the text: NIH Chemical Genomics Center [NCGC]
# NIH Molecular Libraries Screening Centers Network [MLSCN]
# National Institutes of Environmental Health Sciences [NIEHS]
# National Toxicology Program [NTP]
# We have developed a 1536-well cell-based assay for quantitative high throughput screening (qHTS) against a number of cell lines to determine in vitro cytotoxicity of small molecules. This particular assay uses a human lymphoblastoid cell line (LYMP2-005) purchased from Coriell Institute for Medical Research.
# NCGC Assay Protocol Summary:
# The CellTiter-Glo luminescent cell viability assay (Promega) is a homogeneous method to measure the number of viable cells in culture. The end point readout of this assay is based on quantitation of intracellular ATP, an indicator of metabolic activity, using the luciferase reaction. Luciferase catalyzes the oxidation of beetle Luciferin to oxyluciferin and light in the presence of ATP. The luminescent signal is proportional to amount of ATP present.
# Using the CellTiter-Glo luminescent cell viability assay, the amount of cellular ATP was measured in the lymphoblastoid cell line with complete culture medium following compound treatment for 24 hours. The assay was performed in opaque white Kalypsys 1536-well plates. In the screen, tetraoctylammonium bromide was used as positive control. Library compounds were measured for their ability to cause acute toxicity in the cell line, as reflected by a decrease in intracellular ATP levels, in a concentration-dependent manner. […] AC50 values were determined from concentration-response data modeled with the standard Hill equation.
# qHTS protocol for CellTiter Glo lymphoblastoid cellular assay
# [Step] [Parameter] [Value] [Description]
# 1. Reagent; 5 uL; 2500 lymphoblastoid cells/well
# 2. Time; 5 hr; 37 C incubation
# 4. Controls; 23 nL; Tetraoctylammonium bromide 6.4pM to 92 uM
# 5. Time; 24 hr; 37 C incubation
# 6. Reagent; 5 uL; CellTiter Glo reagent
# 7. Time; 30 min; Room Temperature
# 8. Detection; Luminescence; Viewlux plate reader
# Keywords: cell viability, cytotoxicity, lymphoblastoid cell line, luminescence, NTPHTS, NTPHTS_NCGC, NIEHS, DSSTox, MLSMR, MLSCN, NIH Roadmap, qHTS, NCGC
# Potency is the fitted concentration of half-maximal effect.
row,SMILES,Potency
1,COc1c2ccoc2cc2oc(=O)ccc12,inactive
2,CN(C)CCCCCCN(C)C,inactive
3,C/C=C\c1ccc(OC)cc1,inactive
4,OCCNCCO,inactive
5,C=Cc1ccccc1Cl,inactive
6,Cc1ccc([N+](=O)[O-])cc1N,inactive
7,CCCCCCCCCCCCCCC1CO1 (stereo not given),inactive
8,CCCCCCCCCCCC(=O)O,inactive
9,C1OCOCO1,inactive
10,COc1cc(/C=C/c2ccccc2)oc(=O)c1,inactive
11,c1ccc2c(c1)[nH]c1ccccc12,inactive
12,CCO[Si](CCCN)(OCC)OCC,inactive
13,CC(C)=CCCC(C)CCO (stereo not given),inactive
14,CC1=C2[C@H](/C=C(\C)C(=O)O)CC[C@@H](C)[C@H]2CC1,inactive
15,O=C(O)c1ccccc1,inactive
16,COC(=O)CCCCC(=O)OC,inactive
17,C=CCc1ccc(OC)c(OC)c1,inactive
18,C=C(C)C1CC=C(C)C(O)C1 (stereo not given),inactive
19,C=CC(=C)CCC=C(C)C,inactive
20,CCCCCCCCCCCCCC(=O)O,inactive

row,SMILES,Potency
1,COc1ccc2nc(N)sc2c1,inactive
2,Nc1ccc(S(=O)(=O)O)cc1,inactive
3,c1ccccc1,inactive
4,O=C1CCc2ccccc2O1,inactive
5,C=CC(=O)OCCOCCOCCOCCOC(=O)C=C,10 µM (active) and 15.8 µM (active)
6,CCCCOCCO,inactive
7,CC1=CC(C)(C)Nc2ccccc21,inactive
8,c1ccc2c(c1)c1cccc3ccc4cccc2c4c31,inactive
9,O=C1c2ccccc2C(=O)C1c1ccc2ccccc2n1,inactive
10,O[C@@H]([C@H](O)[C@@H](O)CBr)[C@@H](O)CBr,inactive
11,O=C(O)c1ccc(O)cc1O,inactive
12,S=C1NC=NC2N=CNC12 (stereo not given),inactive
13,Nc1ccc(Cl)cc1Cl,inactive
14,CCCN(CCC)C(=O)SCC,inactive
15,O=S(=O)(O)c1ccccc1,inactive
16,O=C(O)c1ccccc1C(c1ccc(O)cc1)c1ccc(O)cc1,inactive
17,COCC(=O)O,inactive
18,COC(=O)c1ccc(C=O)cc1,inactive
19,C[C@H](CCC(=O)O)[C@H]1CC[C@H]2[C@@H]3CC[C@@H]4C[C@H](O)CC[C@]4(C)[C@H]3CC[C@]12C,inactive
20,Cc1ccc(N)c([N+](=O)[O-])c1,inactive
